Compound activity as filed in PubChem.
HT1080NT lethal: qHTS for induction of synthetic lethality in tumor cells producing 2HG: qHTS for the HT-1080-NT fibrosarcoma cell line; HT-1080-NT fibrosarcoma viability, CellTiter-Glo ATP luminescence, 48 h; Potency, µM (highest dose often 46.1 µM), hits mostly cytotoxic; 1.6% of 360,000 active;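 further: NT is the 2HG producing partner of a matched IDH1 knockdown line; nearly all actives have a fitted effect of over 55% in size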
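Toxicity toward the 2HG-producing NT line was scored as %Activity, normalised to DMSO and no-cell wells, from CellTiter-Glo luminescence after 48 hours' treatment.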
TDP1 cell CPT: qHTS for Inhibitors of human tyrosyl-DNA phosphodiesterase 1 (TDP1): qHTS in cells in presence of CPT; chicken DT40 Tdp1-/-;hTDP1 cells + 20 nM CPT, ATP luminescence, 48 h; Potency, µM (highest dose often 46.2 µM), actives largely listed as inhibitors; 12% of 420,000 active; AID 686979, 2013; further: nearly all actives have a fitted effect of over 55% in size
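Chicken DT40 Tdp1-/- cells stably complemented with human TDP1 were seeded at 400 cells/well in medium containing 20 nM camptothecin, exposed to pin-transferred compounds, and grown at 37 °C for at least 48 hr. Viability was read as ATP luminescence.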
IL1B secr inh: qHTS for Inhibitors of Inflammasome Signaling: IL-1-beta AlphaLISA Primary Screen; 4.7% of 360,000 active; activity change, % at 57.5 µM; THP-1 LPS/ATP IL-1B secretion, AlphaLISA, 16 h; active compounds read low; in the data active means activity change below about -50%; inconclusive means mostly about -30% to -49%
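THP-1 cells pretreated 1 hr with compounds (up to 57.5 uM final), then stimulated with LPS (250 ng/mL final) plus ATP (1.25 mM final); secreted IL-1B measured by AlphaLISA after 16 hr, decreased signal indicating inhibition.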
HT1080 IDH1KD tx: qHTS for induction of synthetic lethality in tumor cells producing 2HG: qHTS for the HT-1080-IDH1KD cell line; HT-1080 IDH1 knockdown viability, ATP luminescence, 48 h; Potency, µM (highest dose often 46.1 µM), hits mostly cytotoxic; 2% of 360,000 active; AID 686971, 2013
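Assay cells: HT-1080 with IDH1 knockdown, 750 per well, RPMI/5% FBS. Exposure: 48 h at 37 °C following 2 h pre-incubation. Read: CellTiter-Glo luminescence; fitted concentration-response, curve class assigned.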
DT40 TDP1 no CPT: qHTS for Inhibitors of human tyrosyl-DNA phosphodiesterase 1 (TDP1): qHTS in cells in absence of CPT; 15% of 420,000 active; Potency, µM (highest dose often 46.2 µM), actives largely listed as inhibitors; DT40 Tdp1-/- hTDP1 cells, no CPT, ATP luminescence, 48 h; further: nearly all actives have a fitted effect of over 55% in size
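Compound effects on proliferation are scored in DT40 Tdp1-/-;hTDP1 cells in the absence of CPT. ATP levels (CellTiter-Glo luminescence) are recorded after a ≥48 hr, 37 °C incubation.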
ELG1 DNA repair: qHTS screen for small molecules that inhibit ELG1-dependent DNA repair in human embryonic kidney (HEK293T) cells expressing luciferase-tagged ELG1 | Potency, µM (series often up to 46.1 µM), actives largely listed as inhibitors | HEK293T ELG1-luciferase reporter, luminescence, 16 h; DNA damage induced by 5-fluorouridine | 2.3% of 330,000 active; further: nearly all actives have a fitted effect of over 55% in size
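5-Fluorouridine DNA damage + compound/DMSO, 2,000 cells/well, 16 h, 37 °C/5% CO2. ONE-Glo, 30 min RT, luminescence. Readout = decrease in reporter signal.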
Hits are given with their value; . = inactive; ? = inconclusive; / = not tested or not shown; [ ] = another dose, or the depositor's remark. An excerpt weighted towards active compounds, which were near 19% of everything screened. Unless noted, the call rests on the fitted dose curve; in most records, active means well fitted curve in the direction sought with a large enough effect; inconclusive means small, poorly fitted or top-dose-only effect, or another doubt; inactive means no such curve, though single readings can be large; an effect the other way counts as inactive or inconclusive.

SMILES | HT1080NT lethal | TDP1 cell CPT | IL1B secr inh | HT1080 IDH1KD tx | DT40 TDP1 no CPT | ELG1 DNA repair
CCCCc1ccc(NC(=O)N[C@H](C(=O)O)C(C)C)cc1 | . | 16.4µM | . | . | 7.31µM | ?
CC1(C)C[C@H]2C3=CCC4[C@@]5(C)CC[C@H](O)[C@@](C)(CO)C5CC[C@@]4(C)[C@]3(C)C[C@@H](O)[C@@]2(CO)[C@@H](O)[C@@H]1O (stereo partly specified) | . | . | . | . | ? | .
CCOc1cc(C2NC(=O)CCC2[N+](=O)[O-])cc(Br)c1OC (stereo unspecified) | . | ? | . | . | ? | .
FC(F)(F)c1ccc(C2Nc3cccc4cccc(c34)N2)cc1 | . | ? | . | . | ? | .
CC1=NN(C(=O)c2ccc(Cn3nc(C)cc3C)o2)C(O)(C(F)(F)F)C1 (stereo unspecified) | 7.1µM | 1.3µM | . | 6.3µM | 2.5µM | .
CC(=O)Nc1ccc(S(=O)(=O)NCC(=O)OCC(=O)N2CCCCCC2)cc1 | . | . | . | . | . | .
O=C(c1ccccc1F)N1CCN=C1SCc1cccnc1 | . | . | . | . | . | .
Cc1cccc(C)c1N1CCN(C(c2ccnc3ccccc23)c2nnnn2-c2ccc3c(c2)OCCO3)CC1 (stereo unspecified) | ? | 18µM | ? | ? | 15µM | /
CC(C)(C)n1nnnc1C(c1ccc(C(F)(F)F)cc1)N(Cc1ccccc1)Cc1ccco1 (stereo unspecified) | ? | 21µM | . | . | ? | .
CC(=O)C1CCC2C3CCC4CC(=O)CCC4(C)C3C=CC12C (stereo unspecified) | . | . | . | . | 15µM | /
NS(=O)(=O)c1ccc(NC(=S)N2CCN(c3ccc(Cl)c(Cl)c3)CC2)cc1 | ? | 6.51µM | . | ? | 6.51µM | .
CCC(CO)Oc1cc(NCc2ccccc2OC)c2ncn(C(C)C)c2c1 (stereo unspecified) | . | ? | . | . | ? | ?
O=C(CNC(=O)OCc1ccccc1)NCC(=O)N1CCCC1C(=O)OCc1ccccc1 (stereo unspecified) | . | ? | -88 | . | . | .
Cc1ccc(C(=O)Nc2nc3ccc(S(=O)(=O)N4CCCC4)cc3s2)cc1 | / | . | / | / | . | /
O=C(N/N=C/c1cccc(O)c1)c1cc(C2CC2)nc2ccccc12 | . | ? | . | ? | ? | .
O=C(COc1ccc(Br)cc1CO)Nc1ccc(F)cc1 | . | . | . | . | . | .
O=C(Nc1ccccc1Sc1ccccc1)c1cnn2c1NC(=C1CC1)C=C2C(F)(F)F | . | ? | / | . | ? | /
CCOC(=O)c1ccc(Oc2c(C)oc3cc(OS(C)(=O)=O)ccc3c2=O)cc1 | . | 16µM | . | . | 16µM | ?
COc1cc(C)c(CN2C[C@H](Sc3nc4ccccc4[nH]3)C[C@H]2C(=O)N(C)C)cc1C | / | . | / | / | . | /
CC(C)C[C@@H](C(=O)NCc1ccco1)N1C(=O)N2CCc3c([nH]c4ccccc34)[C@@]2(C)C1=O | . | ? | . | . | 5.2µM | .
Cc1csc2c(N3CCN(C(=O)c4ccc(C(C)(C)C)cc4)CC3)ncnc12 | 18µM | ? | . | ? | 4.1µM | 15µM
CS(=O)(=O)Nc1cccc(-c2ccc3ncnc(NC4CC4)c3c2)c1 | / | 8.2µM | / | / | 6.51µM | /
CCC(C(=O)OCC(=O)NC1CCS(=O)(=O)C1)c1ccccc1 (stereo unspecified) | . | . | . | . | . | ?
O=S(=O)(NCCc1ccc(Cl)cc1)c1ccc(N2CCCCS2(=O)=O)cc1 | / | 18µM | / | / | 23µM | /
Cc1ccc(S(=O)(=O)c2c(COC(=O)c3ccc(Cl)cc3)c(-c3ccccc3)nn2C)cc1 | . | 16µM | . | . | ? | .
SMILES | HT1080NT lethal | TDP1 cell CPT | IL1B secr inh | HT1080 IDH1KD tx | DT40 TDP1 no CPT | ELG1 DNA repair
COc1ccccc1NS(=O)(=O)c1ccc2oc(N)nc2c1 | . | . | . | . | . | .
COc1ccc(-c2nc3ccccc3o2)cc1NC(=O)CSc1ccc(Cl)cc1 | . | ? | . | ? | ? | ?
CCOCCCn1c(SCC(=O)Nc2ccccc2OC)nc2ccccc2c1=O | . | ? | . | . | 16µM | ?
Cc1cccc(CNC(=O)c2oc3c(c2C)-c2nn(Cc4cccc(Cl)c4)cc2CC3)c1 | / | ? | / | / | 29µM | /
CCC(C(=O)NCCC1=CCCCC1)c1ccccc1 (stereo unspecified) | . | ? | . | . | 15µM | .
Cc1cc(=O)oc2cc(NC(=O)c3ccccc3Cl)ccc12 | . | . | . | . | ? | ?
COc1ccc(OC)c(N(CC(=O)NC2CC3CCC2C3)S(=O)(=O)c2ccccc2)c1 (stereo unspecified) | . | ? | -67 | . | ? | .
COc1ccc(NC(=O)CC2Oc3ccccc3NC2=O)c(OC)c1 (stereo unspecified) | . | . | . | . | . | .
C[C@@H](c1ccccc1)N1C[C@H](COCc2ccccc2)Oc2cc(N3CC[C@@H](N(C)C)C3)ccc2S1(=O)=O | ? | ? | . | ? | ? | /
CCc1n[nH]c2c1/C(=N\O)CC(c1ccccc1)C2 (stereo unspecified) | . | ? | . | . | 23µM | .
Cc1ccc(S(=O)(=O)Nc2ccccc2C(C(=O)OC(C)(C)C)C(=O)OC(C)(C)C)cc1 | . | ? | . | . | ? | /
Fc1ccc(C(c2nnnn2C2CCCC2)N2CCc3ccccc32)cc1 (stereo unspecified) | . | ? | . | . | 23µM | .
O=C(CCS(=O)(=O)c1ccc(Cl)cc1)Nc1nnc(-c2ccco2)o1 | . | 9.2µM | -81 | . | ? | .
COc1cc2c(cc1OC)C(c1ccc(Br)cc1)NC(=O)C2 (stereo unspecified) | . | . | -71.0 | . | . | .
COc1ccc(C(=O)/C=C/c2ccc(OC)c(COc3ccccc3F)c2)cc1 | . | 26µM | -90 | . | ? | ?
COc1ccc(Oc2ncc3nc(-c4cn(C)c5ccccc45)c(=O)n(CCC#N)c3n2)cc1 | / | . | / | / | . | /
COc1ccc(S(=O)(=O)N(C)C[C@@H]2OCc3cn(nn3)CCCC(=O)N([C@H](C)CO)C[C@H]2C)cc1 | . | . | . | . | . | /
COC(=O)CCSc1cc(NCCCOC(C)=O)c([N+](=O)[O-])c2nonc12 | / | 5µM | / | / | 5µM | /
CN(C)CCOc1nc(-c2ccccc2)nc2c1oc1ccccc12 | ? | ? | -99 | . | 23µM | .
CC(C)(C)n1nnnc1C(c1cccs1)N(Cc1ccccc1)Cc1cccnc1 (stereo unspecified) | . | 21µM | . | . | 26µM | .
CC(C)NC(=O)C1(C)CCN1C(=O)c1ccccc1 (stereo unspecified) | . | . | . | . | . | /
